# Laboratory results as given in PubChem BioAssay (NCI).
# About 79,000 compounds went through this panel and 15% of them were active in at least one assay; those are over-represented in the sample as a whole. Values without a mark were called inactive. The source made the active and inactive calls. No stated cut-off is given here; in the data, active means growth inhibition above about 70%; inactive means the rest.
# Tests used:
# [1] = NCI Yeast Anticancer Drug Screen. Data for the rad50 strain (AID 155);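 further: 0% = growth of vehicle-only cultures of the same strain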; settings: S. cerevisiae rad50 strain growth inhibition; at 50.0 µM; hits give high values
# In short: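 Compounds were tested on a yeast strain with an engineered DNA damage repair alteration; the reported value is growth inhibition normalised to vehicle treatment.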
# [2] = NCI Yeast Anticancer Drug Screen. Data for the mec2-1 strain (AID 157); settings: S. cerevisiae mec2-1 strain, at 50.0 µM, hits give high values
# In short: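 Mutant yeast (mec2-1) grown with compound; growth inhibition relative to vehicle control reported.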
# [3] = NCI Yeast Anticancer Drug Screen. Data for the sgs1 mgt1 strain (AID 161);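 further: 0% = growth of cultures given vehicle only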; settings: S. cerevisiae sgs1 mgt1 strain, at 50.0 µM, hits give high values
# In short: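 This yeast growth screen uses a strain with defined DNA-repair lesions; compound-treated growth is compared with vehicle-treated growth.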
# [4] = NCI Yeast Anticancer Drug Screen. Data for the cln2 rad14 strain (AID 165);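 further: 0% = growth equal to vehicle treated cultures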; settings: S. cerevisiae cln2 rad14 strain, at 50.0 µM, hits give high values
# In short: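 Readout is yeast growth inhibition versus vehicle-treated controls, using a strain with cln2 and rad14 alterations exposed to compound.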
# [5] = NCI Yeast Anticancer Drug Screen. Data for the bub3 strain (AID 167); settings: S. cerevisiae bub3 mutant strain, at 50.0 µM, hits give high values
# In short: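 Growth of a checkpoint-deficient yeast mutant is measured after compound exposure. Values represent inhibition relative to vehicle.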
# [6] = NCI Yeast Anticancer Drug Screen. Data for the mlh1 rad18 strain (AID 175); settings: S. cerevisiae mlh1 rad18 strain growth inhibition; at 50.0 µM; hits give high values
# In short: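 Genetically defined yeast (DNA repair-deficient) exposed to compounds; growth inhibition determined relative to vehicle.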
Compound,growth inhibition [1],growth inhibition [2],growth inhibition [3],growth inhibition [4],growth inhibition [5],growth inhibition [6]
N#CC(C#N)=CN1CCCC1,-19.6%,9.4%,-6.45%,-12.3%,-5.95%,-1.7%
CC(C)COC(=O)c1cc(O)[nH]c(=O)c1,-19.6%,-7.8%,1.75%,-40.1%,-15.5%,-6.8%
COC(=O)C(C(=O)C(=O)Nc1cccc([N+](=O)[O-])c1)c1nc2ccc([N+](=O)[O-])cc2[nH]c1=O (stereo unspecified),37.6%,17.6%,-10.2%,-37.8%,9.2%,46.5%
Cc1nn(CCO)c(N)c1C(N)=O,5.35%,-4.25%,5.55%,-13.4%,4.9%,16.9%
O=C(CCc1cccs1)OC1CCCCC1,9%,7.05%,4.4%,13.6%,9.35%,20.9%
COC(=O)C1CCC(=O)CC1,-1%,-0.35%,-9.9%,-19.9%,2.4%,-3.15%
CC1(C)S/C(=C\c2ccccc2)c2nc3ccccc3c(=O)n21,-6.8%,-7.2%,-16.1%,2.3%,-0.4%,-21.4%
COc1cc(C)c2c(c1)C=C[C@@H]1[C@@H]2CC[C@]2(C)C(=O)CC[C@@H]12,-10.1%,3.3%,-2.55%,-48.2%,-0.05%,-3.1%
CN(C)C1=NC(c2ccccc2)(c2ccccc2)C(=O)N1,-17.4%,-8.15%,-3.15%,-40.5%,-6.35%,-23.4%
ClCCCOCc1ccccc1,8.2%,-13.2%,3.65%,16.4%,11.9%,6.3%
O=C(N/N=C/c1ccccc1Cl)c1ccccc1,-19.4%,-1.25%,-5.3%,-7.55%,-4.05%,-9.6%
CCCCCCCCCCCCCCCCOc1ccc(N)cc1,11.7%,6.05%,-16.3%,-41.2%,19%,1.1%
CCCN(CCC)CCc1cc(C(C)=O)n(S(=O)(=O)c2ccc(C)cc2)c1,-10.2%,-17.8%,0.3%,19.6%,-7.35%,21.4%
CCCC=NCCCC,-17.1%,-7.55%,-35.6%,-67%,-30%,-24.4%
CCOC(=O)Oc1ccc(Cl)cc1Cl,3.2%,14.1%,2.55%,5.2%,-4.4%,-3.8%
O=C(O)CCCC[P+](c1ccccc1)(c1ccccc1)c1ccccc1,21.1%,7.8%,13.5%,7.5%,35.3%,27.8%
CC(C)C1CCC(=O)CC1,9.9%,0.35%,-1%,-12.2%,0.75%,-4.9%
COC(=O)C[C@](O)(CCCC(C)(C)O)C(=O)O[C@@H]1C(OC)=C[C@]23CCCN2CCc2cc4c(cc2[C@H]13)OCO4,51.2%,35.4%,43.2%,41%,43.3%,42.5%

Compound,growth inhibition [1],growth inhibition [2],growth inhibition [3],growth inhibition [4],growth inhibition [5],growth inhibition [6]
COC(=O)C1C2CC3c4[nH]c5cc(OC)ccc5c4CCN3CC2CC(OC(=O)CCc2cc(OC)c(OC)c(OC)c2)C1OC (stereo unspecified),-3.35%,-0.2%,4.25%,13.4%,14.7%,9.85%
Cc1c2oc3c(C)ccc(C(=O)NCCN4CCCC4)c3nc-2c(C(=O)NCCN2CCCC2)c(N)c1=O,64.5%,17.4%,5.9%,4.2%,3.6%,9.65%
CN(C)c1ccc(/C=C(\C#N)c2c(Cl)cccc2Cl)cc1,-13.9%,-8.55%,-11.1%,-25.4%,8.3%,-5.75%
Cc1cccc(C)c1NC(=O)/C(Cc1nc2ccc([N+](=O)[O-])cc2[nH]c1=O)=N\NC(N)=O,55.4%,50.6%,30.9%,8.85%,66.5%,41.4%
COc1ccc(C(=O)CC(C#N)c2ccc(OC)cc2)cc1 (stereo unspecified),-6.5%,3.25%,0.55%,-21.2%,-4.75%,-1.35%
Cc1ccc(N=C2C(c3ccccc3)=C(SC3=C(c4ccccc4)C(=Nc4ccc(C)cc4)c4ccccc43)c3ccccc32)cc1,12.9%,0.7%,3.9%,15.2%,-3%,-8.65%
CCCCCCCC(=O)Oc1cccc(C)c1,-0.9%,-3.3%,-8.6%,-10.3%,-7.35%,2.2%
CC1OC(OC2C(OC(=O)[C@]34CCC(C)(C)C[C@H]3C3=CC[C@@H]5[C@@]6(C)CC[C@H](OC7OC(C(=O)O)C(O)C(OC8OCC(O)C(O)C8O)C7O)C(C)(C)[C@@H]6CC[C@@]5(C)[C@]3(C)CC4)OCC(O)C2O)C(O)C(OC2OCC(O)C(O)C2O)C1OC1OCC(O)C(OC2OCC(O)C(O)C2O)C1O (stereo partly specified),17.1%,21.2%,19.6%,31.2%,38.4%,29.8%
CC(=O)Oc1ccc(CCNC(c2ccccc2)c2ccccc2)cc1OC(C)=O,44%,13.2%,42.5%,-7.6%,-17.4%,38.3%
COc1ccc(COC(=O)Oc2ccc(Cl)cc2)cc1OC,93.8% (active),63.3%,50.7%,79.8% (active),90.5% (active),94.8% (active)
COc1ccc2c(c1OC)Oc1c(OC)ccc3c1C(C2)N(C)C[C@@H]3O (stereo partly specified),10.1%,3.25%,-7.6%,-0.6%,26.1%,-5.5%
CCOC(=O)C/C(C)=N/NS(=O)(=O)c1ccc(NC(C)=O)cc1,-7.6%,-19.6%,8.25%,-9.3%,-27.3%,-24.8%
O=C(O)C(CO)C(CO)C(=O)O (stereo unspecified),-12.9%,-14.4%,-7.05%,-14.7%,-22.8%,-2.15%
NNC(=S)N/N=C(\c1nc2ccc(Cl)cc2[nH]c1=O)C(O)c1cccc([N+](=O)[O-])c1 (stereo unspecified),48.6%,27.6%,12%,-17.1%,27.4%,-8.4%
CCOC1=CC(=O)CCC1,-0.2%,-23%,24.9%,-36.5%,-7.1%,3%
CCc1n[nH]c(=S)n1/N=C/c1ccc(-c2ccc([N+](=O)[O-])cc2)o1,14.6%,-17.6%,-14%,9.85%,-14.1%,10.3%
CCC(c1ccc2oc(C)cc2c1)C(CC)c1ccc2oc(C)cc2c1 (stereo unspecified),-15.4%,-4.9%,-3.45%,13.2%,45%,-23.2%
COc1ccc(C(=O)C(C(=O)C(=O)NCCCNC(=O)C(=O)C(C(=O)c2ccc(OC)cc2)c2ccc(OC)cc2)c2ccc(OC)cc2)cc1 (stereo unspecified),-11.9%,-25.6%,-7.1%,13.8%,-9.25%,-10.7%
